{"source": "PubChem BioAssay (Tox21)", "note": "Calls of active or inactive are those of the source. Where a call stands in place of a potency, no number is given. Calls come from the whole dose curve; as a rule, active = well fitted curve in the direction sought with a large enough effect in the repeat runs; inconclusive = weak or mixed curves; inactive = flat fitted curve, though single readings scatter. Potency is the fitted concentration of half-maximal effect; tags give direction and shape of the fitted curve or compound fluorescence and quenching.", "data": [{"assay": "qHTS assay to test for compound auto fluorescence at 535 nm (green) in HepG2 cell free culture (AID 720686)", "settings": "Cell-free medium, green autofluorescence 485/535 nm; series mostly up to 91.3 µM", "description": "U.S. Tox21 Program National Center for Advancing Translational Sciences [NCATS] NIH Chemical Genomics Center [NCGC] U.S. Environmental Protection Agency [EPA] National Institutes of Environmental Health Sciences [NIEHS] National Toxicology Program [NTP] U.S. Food and Drug Administration [FDA] Tox21 Assay Overview: Compound auto fluorescence often interferes with screening of the compound library against various biological targets and signaling pathways. Some of these compounds may have fluorophoric properties. Such properties may interfere with the assay outputs resulting in false positives and/or negatives. To decrease such complications and ensure the compound activities are relevant in terms of biological response, the Tox21 10K compound library was screened for auto fluorescence. From the fluorophores used as reporter signals in our screening assays, the auto fluorescence equivalencies of compounds against three fluorophores have been evaluated: Triamterene, Fluorescein and Rose Bengal sodium for blue, green and red fluorescence, respectively. The fluorescence intensities were measured using Excitation/Emission wavelengths at 405/460nm, 485/535nm and 540/590nm for blue, green and red labels, respectively. This assay includes the green fluorescence data.\nTox21 Assay Protocol Summary: 5 uL of culture medium (MEM containing 10% FBS) per well was dispensed into black wall/clear bottom 1536-well plates using a Multidrop Combi Dispenser (ThermoFisher Scientific, Waltham, MA). After 23 nL compound or DMSO vehicle was transferred into assay plate by a pintool work station (Kalypsys, San Diego, CA), fluorescence intensities in the assay plates were measured by an Envision (PerkinElmer, Shelton, CT) plate reader using three labels for measuring blue, green and red fluorescence at […] 460, 535 and 590nm respectively.", "values": [{"smiles": "CCCCCCCC/C=C/CCCCCCCC1=NCCN1CCO", "Potency": "inactive"}, {"smiles": "O=[N+]([O-])c1cc([N+](=O)[O-])c2ccc(S(=O)(=O)O)cc2c1O", "Potency": "inactive"}, {"smiles": "CCOC(=O)O[C@H](C)OC(=O)c1ccc2c(c1)cc(C(=O)NC1CCN(C(C)C)CC1)n2Cc1cc(-c2ccc(Cl)s2)on1", "Potency": "inactive"}, {"smiles": "O=C(OC[C@H]1O[C@@H](OC(=O)c2cc(O)c(O)c(OC(=O)c3cc(O)c(O)c(O)c3)c2)[C@H](OC(=O)c2cc(O)c(O)c(OC(=O)c3cc(O)c(O)c(O)c3)c2)[C@@H](OC(=O)c2cc(O)c(O)c(OC(=O)c3cc(O)c(O)c(O)c3)c2)[C@@H]1OC(=O)c1cc(O)c(O)c(OC(=O)c2cc(O)c(O)c(O)c2)c1)c1cc(O)c(O)c(OC(=O)c2cc(O)c(O)c(O)c2)c1", "Potency": "inactive"}, {"smiles": "CCC(Cl)C(Cl)C(Cl)CC(Cl)C(Cl)C(C)Cl", "note": "(stereo not given)", "Potency": "inactive"}, {"smiles": "COc1cc(/C=C/C(=O)O[C@H]2CC[C@]34C[C@]35CC[C@]3(C)[C@@H]([C@H](C)CCC=C(C)C)CC[C@@]3(C)[C@@H]5CC[C@H]4C2(C)C)ccc1O", "Potency": "inactive"}, {"smiles": "CCCCCCCC/C=C\\CCCCCCCCOCCO", "Potency": "inactive"}, {"smiles": "[O-][n+]1ccccc1SSc1cccc[n+]1[O-]", "Potency": "inactive"}, {"smiles": "O=C(N/N=C/c1ccccc1O)c1ccncc1", "Potency": "inactive"}, {"smiles": "CCC(C)(C)C1CCCCC1OC(C)=O", "note": "(stereo not given)", "Potency": "inactive"}, {"smiles": "Nc1ccc2c3c(cccc13)-c1ccccc1-2", "Potency": "39.8 µM [fluorescent] (active)"}, {"smiles": "On1ccccc1=S", "Potency": "inactive"}, {"smiles": "O=C(O)c1cc(O)c2c(c1)C(=O)c1cccc(O)c1C2=O", "Potency": "inactive"}, {"smiles": "O=C(O)c1c(Cl)cccc1Cl", "Potency": "inactive"}, {"smiles": "Oc1ccc(C2(c3ccc(O)cc3)CC3CC2C2CCCC32)cc1", "note": "(stereo not given)", "Potency": "inactive"}, {"smiles": "CCN(CC)CCCC(C)Nc1c2ccc(Cl)cc2nc2ccc(OC)cc12", "note": "(stereo not given)", "Potency": "inactive"}, {"smiles": "O=C1CCCc2c1cc1ccc3cccc4ccc2c1c34", "Potency": "inactive"}, {"smiles": "CSc1ccc2c(c1)C(N1CCN(C)CC1)Cc1ccccc1S2", "note": "(stereo not given)", "Potency": "inactive"}, {"smiles": "NNc1nc(-c2ccc([N+](=O)[O-])cc2)cs1", "Potency": "inactive"}, {"smiles": "C[C@H](CCC(=O)O)[C@H]1CC[C@H]2[C@@H]3CC[C@@H]4C[C@H](O)CC[C@]4(C)[C@H]3CC[C@]12C", "Potency": "inactive"}, {"smiles": "C[C@@H](NCCCc1cccc(C(F)(F)F)c1)c1cccc2ccccc12", "Potency": "inactive"}, {"smiles": "CC(C)(C)CC(C)(C)c1ccc(OCCOCC[N+](C)(C)Cc2ccccc2)cc1", "Potency": "inactive"}, {"smiles": "Cc1ccc(O)c(C(C)(C)C)c1", "Potency": "inactive"}, {"smiles": "Cc1ccc(-n2nc(C(C)(C)C)cc2NC(=O)Nc2ccc(OCCN3CCOCC3)c3ccccc23)cc1", "Potency": "inactive"}, {"smiles": "Cc1c(C)c2c(c(C)c1O)CCC(C)(COc1ccc(CC3SC(=O)NC3=O)cc1)O2", "note": "(stereo not given)", "Potency": "inactive"}, {"smiles": "CC(C)n1nc(-c2cc3cc(O)ccc3[nH]2)c2c(N)ncnc21", "Potency": "inactive"}, {"smiles": "CCCCN(CCCC)c1ccc(C(=O)c2ccccc2C(=O)O)c(O)c1", "Potency": "inactive"}, {"smiles": "CCCCN1CCCC[C@H]1C(=O)Nc1c(C)cccc1C", "Potency": "inactive"}, {"smiles": "Cc1cc2c(cc1C(F)(F)F)N(C(=O)Nc1ccc(Oc3cccnc3C)nc1)CC2", "Potency": "inactive"}, {"smiles": "CC(C)(C)CC(C)(C)c1ccc(O)c(Cc2ccc(Cl)cc2Cl)c1", "Potency": "inactive"}, {"smiles": "CCCCCCCC[P+](CCCCCCCC)(CCCCCCCC)CCCCCCCC", "Potency": "inactive"}, {"smiles": "CCCC(c1cc(C(C)(C)C)c(O)cc1C)c1cc(C(C)(C)C)c(O)cc1C", "Potency": "inactive"}, {"smiles": "Clc1ccc2n[nH]nc2c1", "Potency": "inactive"}, {"smiles": "C=CC(=O)OCCn1c(=O)n(CCOC(=O)C=C)c(=O)n(CCOC(=O)C=C)c1=O", "Potency": "inactive"}, {"smiles": "O=C(Nc1cccc([N+](=O)[O-])c1)c1cc2ccccc2cc1O", "Potency": "inactive"}, {"smiles": "CCN(CC)CCNC(=O)c1c(C)[nH]c(/C=C2\\C(=O)Nc3ccc(F)cc32)c1C", "Potency": "inactive"}, {"smiles": "CCCCCCCCS(=O)C(C)Cc1ccc2c(c1)OCO2", "note": "(stereo not given)", "Potency": "inactive"}, {"smiles": "O=c1c(-c2ccccc2)c1-c1ccccc1", "Potency": "inactive"}, {"smiles": "CC1=C(C(=O)OC(C)C)C(c2cccc([N+](=O)[O-])c2)C(C(=O)OC2CN(C(c3ccccc3)c3ccccc3)C2)=C(N)N1", "note": "(stereo not given)", "Potency": "inactive"}, {"smiles": "CCN1/C(=C/C=C/c2sc3ccccc3[n+]2CC)Sc2ccccc21", "Potency": "inactive"}]}]}
